According to the supplement of paper PMC10849652:
Of roughly 7,900 targets only a part is listed; those with a hit were picked by preference. About 0.6% of all pairs of compound and target were hits.

Legend:
Assay in all cases: log2 fold change, soluble protein after heating vs DMSO (PISA); higher = thermal stabilisation; K562 cells, 10 uM, 30 min; active = over 0.2 and 3.5 SD of the protein, either way, in both replicates (recomputed)
[1] = compound: CS(=O)(=O)c1ccc(-c2cnc(N)c(C(=O)Nc3ccccc3)n2)cc1
Outline: (§1)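 Aliquots of K562 cells (2×10^6 cells/mL) treated with 10 μM compound for 30 min were heated for 3 min over 48°C-58°C. After pooling and extraction in PBS with 0.5% NP-40 at 4°C, soluble protein from a 21,000xg, 90 min spin was quantified by TMTpro 16plex LC-MS/MS with channel sums equalised. Thermal stability is expressed against control samples, from duplicates, as a log2 fold change.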

crizotinib = compound: C[C@@H](Oc1cc(-c2cnn(C3CCNCC3)c2)cnc1N)c1c(Cl)ccc(F)c1Cl [crizotinib]
Outline: as §1

[2] = compound: C[C@@H]1COCCN1C2=NC(=NC(=C2)C3(CC3)S(=O)(=O)C)C4=C5C=CNC5=CC=C4
Outline: as §1

[3] = compound: C[C@H](C1=CC=C(C=C1)C(=O)NC2=C3C=CNC3=NC=C2)N
Outline: as §1

duvelisib = compound: C[C@H](Nc1ncnc2nc[nH]c12)c1cc2cccc(Cl)c2c(=O)n1-c1ccccc1 [duvelisib]
Outline: as §1

gandotinib = compound: Cc1cc(Nc2cc(CN3CCOCC3)c3nc(C)c(Cc4ccc(Cl)cc4F)n3n2)n[nH]1 [gandotinib]
Outline: as §1

tozasertib = compound: Cc1cc(Nc2cc(N3CCN(C)CC3)nc(Sc3ccc(NC(=O)C4CC4)cc3)n2)n[nH]1 [tozasertib]
Outline: as §1

[4] = compound: Cc1cc(SCc2sc(-c3ccc(C(F)(F)F)cc3)nc2C)ccc1OCC(=O)O
Outline: as §1

doramapimod = compound: Cc1ccc(-n2nc(C(C)(C)C)cc2NC(=O)Nc2ccc(OCCN3CCOCC3)c3ccccc23)cc1 [doramapimod]
Outline: as §1

ispinesib = compound: Cc1ccc(C(=O)N(CCCN)[C@@H](c2nc3cc(Cl)ccc3c(=O)n2Cc2ccccc2)C(C)C)cc1 [ispinesib]
Outline: as §1

Measured: log2 fold change

RAB11FIP1 (UniProt Q6WKZ4)
inactive: [1] -0.071 | crizotinib -0.096 | [2] -0.001 | [3] -0.038 | duvelisib 0.004 | gandotinib -0.01 | tozasertib 0.057 | [4] -0.003 | doramapimod 0.047
active: ispinesib -0.251

PRKACA (UniProt P17612)
inactive: [1] 0.009 | crizotinib -0.088 | [2] 0.046 | [3] 0.043 | duvelisib -0.02 | gandotinib -0.105 | tozasertib -0.014 | [4] 0.112 | doramapimod 0.019 | ispinesib 0.053

PRKAG1 isoform 3 (UniProt P54619)
Chain of UniProt P54619 (P54619 whole entry, looked up): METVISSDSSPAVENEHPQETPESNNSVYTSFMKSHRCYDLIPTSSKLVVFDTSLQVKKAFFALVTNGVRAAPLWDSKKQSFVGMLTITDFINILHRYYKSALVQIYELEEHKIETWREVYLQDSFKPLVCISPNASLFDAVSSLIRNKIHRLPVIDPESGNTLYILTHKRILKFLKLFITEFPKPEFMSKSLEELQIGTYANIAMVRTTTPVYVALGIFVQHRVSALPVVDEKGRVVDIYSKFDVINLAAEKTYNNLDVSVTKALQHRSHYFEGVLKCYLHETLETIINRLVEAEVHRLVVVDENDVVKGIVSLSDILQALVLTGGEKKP
inactive: [1] -0.01 | crizotinib -0.114 | [2] 0.006 | [3] -0.023 | duvelisib 0.035 | gandotinib -0.249 | tozasertib -0.032 | [4] 0.004 | doramapimod -0.003 | ispinesib -0.018

PBK (UniProt Q96KB5)
Chain of UniProt Q96KB5 (Q96KB5 whole entry, looked up): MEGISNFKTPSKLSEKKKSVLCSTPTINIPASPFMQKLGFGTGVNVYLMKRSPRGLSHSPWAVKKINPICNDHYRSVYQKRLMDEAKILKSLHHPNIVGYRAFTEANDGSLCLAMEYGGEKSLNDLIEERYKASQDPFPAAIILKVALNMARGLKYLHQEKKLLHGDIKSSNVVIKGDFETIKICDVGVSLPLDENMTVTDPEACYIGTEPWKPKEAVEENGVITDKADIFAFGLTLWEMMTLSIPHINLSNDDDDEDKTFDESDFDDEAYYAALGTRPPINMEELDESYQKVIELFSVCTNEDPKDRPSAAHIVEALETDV
inactive: [1] 0.048 | crizotinib -0.046 | [2] 0.051 | [3] 0.134 | duvelisib 0.006 | gandotinib -0.136 | tozasertib 0.109 | [4] 0.157 | doramapimod 0.015 | ispinesib -0.066

PUM1 isoform 3 (UniProt Q14671)
Chain of UniProt Q14671 (Q14671 whole entry, looked up): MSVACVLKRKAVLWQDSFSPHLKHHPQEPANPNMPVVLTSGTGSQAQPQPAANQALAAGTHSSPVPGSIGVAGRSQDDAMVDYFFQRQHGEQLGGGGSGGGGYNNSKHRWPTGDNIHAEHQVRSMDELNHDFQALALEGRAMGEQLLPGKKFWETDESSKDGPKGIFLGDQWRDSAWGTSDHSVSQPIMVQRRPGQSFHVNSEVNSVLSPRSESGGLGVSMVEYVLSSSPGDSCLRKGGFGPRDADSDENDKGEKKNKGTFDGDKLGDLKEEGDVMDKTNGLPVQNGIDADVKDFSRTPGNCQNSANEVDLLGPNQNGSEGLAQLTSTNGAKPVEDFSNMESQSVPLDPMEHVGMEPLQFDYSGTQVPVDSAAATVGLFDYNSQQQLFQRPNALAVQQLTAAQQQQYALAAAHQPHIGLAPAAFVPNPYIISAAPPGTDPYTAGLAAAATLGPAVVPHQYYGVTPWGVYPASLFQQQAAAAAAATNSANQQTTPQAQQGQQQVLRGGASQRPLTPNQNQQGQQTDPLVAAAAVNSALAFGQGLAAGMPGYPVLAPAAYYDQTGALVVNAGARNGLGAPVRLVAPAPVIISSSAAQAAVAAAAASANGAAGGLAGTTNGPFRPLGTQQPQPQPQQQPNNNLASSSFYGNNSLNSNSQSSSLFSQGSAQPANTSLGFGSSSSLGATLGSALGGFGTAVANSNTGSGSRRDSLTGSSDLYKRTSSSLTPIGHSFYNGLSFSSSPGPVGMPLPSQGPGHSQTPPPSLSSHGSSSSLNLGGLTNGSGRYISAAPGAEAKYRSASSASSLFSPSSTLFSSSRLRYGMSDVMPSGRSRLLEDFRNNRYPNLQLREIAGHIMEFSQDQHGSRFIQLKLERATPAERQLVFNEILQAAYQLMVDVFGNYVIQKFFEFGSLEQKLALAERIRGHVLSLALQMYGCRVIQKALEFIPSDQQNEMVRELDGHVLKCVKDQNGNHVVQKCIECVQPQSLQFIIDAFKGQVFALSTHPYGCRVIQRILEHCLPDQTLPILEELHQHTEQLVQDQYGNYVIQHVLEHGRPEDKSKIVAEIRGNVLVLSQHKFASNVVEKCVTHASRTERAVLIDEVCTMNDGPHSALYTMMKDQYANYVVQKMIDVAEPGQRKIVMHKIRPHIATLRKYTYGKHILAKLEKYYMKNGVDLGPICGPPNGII
inactive: [1] 0.007 | crizotinib -0.02 | [2] -0.007 | [3] 0.071 | duvelisib 0.008 | gandotinib -0.055 | tozasertib 0.007 | [4] 0.007 | doramapimod -0.03 | ispinesib 0.01

PDLIM7 (UniProt Q9NR12)
inactive: [1] -0.01 | crizotinib -0.075 | [2] -0.002 | [3] -0.05 | duvelisib 0.019 | gandotinib 0.026 | tozasertib -0.002 | [4] 0.004 | doramapimod 0.012 | ispinesib -0.075

PRMT3 (UniProt O60678)
inactive: [1] -0.067 | crizotinib -0.137 | [2] -0.002 | [3] -0.058 | duvelisib -0.028 | gandotinib -0.156 | tozasertib 0.002 | [4] 0.111 | doramapimod -0.037 | ispinesib -0.02

PTRHD1 (UniProt Q6GMV3)
inactive: [1] 0.003 | crizotinib 0.006 | [2] 0.184 | [3] -0.097 | duvelisib 0.18 | gandotinib 0.08 | tozasertib 0.037 | [4] 0.022 | doramapimod -0.036 | ispinesib 0.225

PCK2 (UniProt Q16822)
inactive: [1] 0.009 | crizotinib 0.17 | [2] 0.01 | [3] -0.098 | duvelisib 0.064 | gandotinib 0 | tozasertib 0 | [4] -0.012 | doramapimod 0 | ispinesib 0.076

PRMT7 (UniProt Q9NVM4)
inactive: [1] 0.063 | crizotinib -0.142 | [2] 0.075 | [3] 0.083 | duvelisib 0.037 | gandotinib 0.067 | tozasertib 0.01 | [4] 0.12 | doramapimod 0.038 | ispinesib 0.065

PELP1 (UniProt Q8IZL8)
Chain of UniProt Q8IZL8 (Q8IZL8 whole entry, looked up): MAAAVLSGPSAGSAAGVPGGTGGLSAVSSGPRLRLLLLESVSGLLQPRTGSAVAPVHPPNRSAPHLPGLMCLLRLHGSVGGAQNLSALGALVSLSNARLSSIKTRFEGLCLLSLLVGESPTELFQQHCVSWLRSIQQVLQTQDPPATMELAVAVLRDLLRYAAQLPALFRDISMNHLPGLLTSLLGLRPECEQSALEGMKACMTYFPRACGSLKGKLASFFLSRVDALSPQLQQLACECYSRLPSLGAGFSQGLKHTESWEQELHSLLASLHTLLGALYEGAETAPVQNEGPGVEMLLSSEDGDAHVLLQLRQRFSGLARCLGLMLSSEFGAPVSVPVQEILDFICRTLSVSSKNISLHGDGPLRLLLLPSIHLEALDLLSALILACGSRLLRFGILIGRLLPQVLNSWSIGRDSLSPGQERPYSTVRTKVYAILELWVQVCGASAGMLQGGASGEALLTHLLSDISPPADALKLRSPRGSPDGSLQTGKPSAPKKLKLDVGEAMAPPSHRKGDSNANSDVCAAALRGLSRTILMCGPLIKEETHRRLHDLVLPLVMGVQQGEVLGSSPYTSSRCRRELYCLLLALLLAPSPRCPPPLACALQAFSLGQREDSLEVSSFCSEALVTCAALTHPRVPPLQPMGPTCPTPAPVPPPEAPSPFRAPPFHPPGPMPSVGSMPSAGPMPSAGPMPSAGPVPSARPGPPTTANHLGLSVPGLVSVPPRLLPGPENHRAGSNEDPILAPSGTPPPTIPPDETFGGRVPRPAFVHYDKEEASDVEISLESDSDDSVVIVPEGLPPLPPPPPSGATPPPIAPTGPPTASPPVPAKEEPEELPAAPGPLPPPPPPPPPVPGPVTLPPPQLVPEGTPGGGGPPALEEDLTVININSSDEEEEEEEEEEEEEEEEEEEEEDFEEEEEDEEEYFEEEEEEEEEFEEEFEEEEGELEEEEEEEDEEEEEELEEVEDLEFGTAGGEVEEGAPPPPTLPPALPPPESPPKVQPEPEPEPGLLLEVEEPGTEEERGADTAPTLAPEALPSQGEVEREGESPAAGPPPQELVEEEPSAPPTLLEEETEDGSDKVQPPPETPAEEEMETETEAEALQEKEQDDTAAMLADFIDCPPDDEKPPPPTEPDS
inactive: [1] -0.006 | crizotinib -0.012 | [2] -0.107 | [3] -0.024 | duvelisib -0.055 | gandotinib -0.282 | tozasertib -0.012 | [4] 0.111 | doramapimod 0.019 | ispinesib 0.004

PYGB (UniProt P11216)
Chain of UniProt P11216 (P11216 whole entry, looked up): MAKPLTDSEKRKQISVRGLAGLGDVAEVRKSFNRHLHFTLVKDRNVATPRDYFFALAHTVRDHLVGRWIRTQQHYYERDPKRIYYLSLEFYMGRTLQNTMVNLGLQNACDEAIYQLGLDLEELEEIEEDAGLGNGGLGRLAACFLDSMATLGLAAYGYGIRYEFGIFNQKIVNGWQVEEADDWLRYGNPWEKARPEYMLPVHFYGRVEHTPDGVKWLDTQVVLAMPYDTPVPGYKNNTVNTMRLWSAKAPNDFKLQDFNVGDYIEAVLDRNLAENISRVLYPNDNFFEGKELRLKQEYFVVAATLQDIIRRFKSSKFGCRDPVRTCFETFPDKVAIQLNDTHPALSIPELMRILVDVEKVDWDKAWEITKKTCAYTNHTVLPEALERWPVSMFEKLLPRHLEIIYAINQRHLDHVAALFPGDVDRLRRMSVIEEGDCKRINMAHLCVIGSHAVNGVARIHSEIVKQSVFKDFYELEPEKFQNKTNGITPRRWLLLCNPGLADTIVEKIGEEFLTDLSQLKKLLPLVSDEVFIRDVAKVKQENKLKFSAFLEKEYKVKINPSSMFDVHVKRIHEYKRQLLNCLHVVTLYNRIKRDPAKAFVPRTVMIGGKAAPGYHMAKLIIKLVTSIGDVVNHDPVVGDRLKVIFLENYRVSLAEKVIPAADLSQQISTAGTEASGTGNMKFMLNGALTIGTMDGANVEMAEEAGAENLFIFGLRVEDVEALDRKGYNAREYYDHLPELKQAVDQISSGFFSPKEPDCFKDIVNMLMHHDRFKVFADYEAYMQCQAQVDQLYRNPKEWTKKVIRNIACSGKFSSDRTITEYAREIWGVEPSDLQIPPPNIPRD
inactive: crizotinib -0.057 | [2] 0.015 | [3] 0.107 | duvelisib 0.026 | gandotinib -0.045 | tozasertib -0.04 | [4] -0.002 | doramapimod -0.005 | ispinesib 0.013
active: [1] -0.305

POLR2I (UniProt P36954)
inactive: [1] 0.003 | crizotinib 0.334 | [2] 0.052 | [3] 0.001 | duvelisib 0.085 | gandotinib 0.336 | tozasertib -0.086 | [4] -0.032 | doramapimod -0.047 | ispinesib 0.127

POLR3B (UniProt Q9NW08)
inactive: [1] 0.038 | crizotinib -0.111 | [2] -0.004 | [3] 0.034 | duvelisib 0.007 | gandotinib -0.07 | tozasertib 0.101 | [4] 0.085 | doramapimod 0.03 | ispinesib -0.183

POGLUT1 (UniProt Q8NBL1)
inactive: [1] 0.064 | crizotinib 0.059 | [2] 0 | [3] 0.241 | duvelisib -0.021 | gandotinib -0.011 | tozasertib 0.004 | [4] 0.037 | doramapimod 0.029 | ispinesib 0.087

PEX11B (UniProt O96011)
Chain of UniProt O96011 (O96011 whole entry, looked up, change not shown): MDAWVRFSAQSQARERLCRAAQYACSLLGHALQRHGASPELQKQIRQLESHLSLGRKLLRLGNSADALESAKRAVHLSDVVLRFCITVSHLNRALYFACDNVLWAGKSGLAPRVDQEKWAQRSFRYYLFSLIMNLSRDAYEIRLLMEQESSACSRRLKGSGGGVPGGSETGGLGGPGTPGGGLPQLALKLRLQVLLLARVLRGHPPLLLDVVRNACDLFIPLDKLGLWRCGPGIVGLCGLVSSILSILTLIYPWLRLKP
inactive: [1] -0.042 | crizotinib 0.02 | [2] 0.148 | [3] -0.012 | duvelisib 0.081 | gandotinib -0.073 | tozasertib 0.065 | [4] 0.014 | doramapimod 0.002 | ispinesib 0.07

PPP1R12A (UniProt O14974)
inactive: [1] -0.054 | crizotinib -0.351 | [2] -0.039 | duvelisib 0.065 | gandotinib 0.021 | tozasertib 0.011 | [4] 0.029 | doramapimod -0.054 | ispinesib -0.1
active: [3] -0.885

PTPA (UniProt Q15257)
inactive: [1] -0.001 | crizotinib 0.028 | [2] 0.074 | [3] -0.117 | duvelisib 0.052 | gandotinib -0.037 | tozasertib 0.024 | [4] 0.013 | doramapimod -0.001 | ispinesib 0.091

PRKAR2B (UniProt P31323)
inactive: [1] -0.026 | crizotinib -0.108 | [2] -0.067 | [3] -0.136 | duvelisib 0.007 | gandotinib -0.271 | tozasertib 0.026 | [4] 0.112 | doramapimod 0.073 | ispinesib -0.001

PRKCA (UniProt P17252)
inactive: [1] -0.023 | crizotinib -0.081 | [2] 0.044 | [3] -0.041 | duvelisib 0.158 | gandotinib -0.227 | tozasertib -0.052 | [4] 0.232 | doramapimod 0.01 | ispinesib -0.112

PARL (UniProt Q9H300)
Chain of UniProt Q9H300 (Q9H300 whole entry, looked up): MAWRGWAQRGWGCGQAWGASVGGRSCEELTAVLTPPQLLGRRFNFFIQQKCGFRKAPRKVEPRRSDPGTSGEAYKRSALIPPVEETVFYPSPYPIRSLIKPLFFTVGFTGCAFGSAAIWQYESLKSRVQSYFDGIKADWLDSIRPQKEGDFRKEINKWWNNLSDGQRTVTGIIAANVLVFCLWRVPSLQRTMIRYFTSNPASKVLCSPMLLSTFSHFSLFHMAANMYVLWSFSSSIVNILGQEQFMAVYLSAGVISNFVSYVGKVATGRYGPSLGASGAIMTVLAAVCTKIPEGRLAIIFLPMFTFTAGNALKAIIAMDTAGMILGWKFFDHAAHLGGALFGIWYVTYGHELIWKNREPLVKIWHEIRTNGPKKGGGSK
inactive: [1] -0.004 | crizotinib -0.036 | [2] 0.186 | [3] -0.011 | duvelisib 0.03 | gandotinib 0.025 | tozasertib -0.017 | [4] -0.035 | doramapimod -0.009 | ispinesib -0.193

PUF60 (UniProt Q9UHX1)
inactive: [1] -0.012 | crizotinib 0.031 | [2] 0.025 | [3] -0.199 | duvelisib 0.01 | gandotinib -0.09 | tozasertib 0.081 | [4] 0.056 | doramapimod -0.041 | ispinesib 0.039

PSMD11 (UniProt O00231)
inactive: [1] 0.036 | crizotinib -0.024 | [2] -0.035 | [3] 0.074 | duvelisib -0.04 | gandotinib 0.046 | tozasertib 0.08 | [4] 0.07 | doramapimod 0.013 | ispinesib 0.045

PSMC5 (UniProt P62195)
inactive: [1] 0.025 | crizotinib 0.001 | [2] -0.07 | [3] 0.057 | duvelisib -0.028 | gandotinib 0.017 | tozasertib 0.04 | [4] 0.036 | doramapimod 0.028 | ispinesib -0.007

POLR2A (UniProt P24928)
inactive: [1] 0.027 | crizotinib 0.231 | [2] 0.049 | [3] 0.21 | duvelisib 0.06 | tozasertib -0.026 | [4] 0.023 | doramapimod -0.009 | ispinesib 0.006
active: gandotinib 0.321

PRKAR1A (UniProt P10644)
inactive: [1] 0.209 | crizotinib 0.259 | [2] 0.03 | [3] 0.173 | duvelisib 0.208 | gandotinib 0.139 | tozasertib 0.041 | [4] 0.001 | doramapimod 0 | ispinesib -0.06

PLA2G15 (UniProt Q8NCC3)
inactive: [1] 0 | crizotinib -0.163 | [2] -0.008 | [3] 0.015 | duvelisib -0.038 | gandotinib -0.036 | tozasertib -0.075 | [4] -0.016 | doramapimod 0.015 | ispinesib -0.055

PDCD6 (UniProt O75340)
inactive: [1] 0.029 | crizotinib -0.047 | [2] 0.051 | [3] -0.021 | duvelisib 0.03 | gandotinib -0.056 | tozasertib 0.05 | [4] 0.038 | doramapimod 0.002 | ispinesib -0.045

PLBD2 (UniProt Q8NHP8)
inactive: [1] 0.014 | crizotinib -0.07 | [2] 0.044 | [3] -0.008 | duvelisib 0.045 | gandotinib 0.003 | tozasertib 0.015 | [4] -0.028 | doramapimod 0.022 | ispinesib -0.088

PPP2R5C isoform 5 (UniProt Q13362)
Chain of UniProt Q13362 (Q13362 whole entry, looked up): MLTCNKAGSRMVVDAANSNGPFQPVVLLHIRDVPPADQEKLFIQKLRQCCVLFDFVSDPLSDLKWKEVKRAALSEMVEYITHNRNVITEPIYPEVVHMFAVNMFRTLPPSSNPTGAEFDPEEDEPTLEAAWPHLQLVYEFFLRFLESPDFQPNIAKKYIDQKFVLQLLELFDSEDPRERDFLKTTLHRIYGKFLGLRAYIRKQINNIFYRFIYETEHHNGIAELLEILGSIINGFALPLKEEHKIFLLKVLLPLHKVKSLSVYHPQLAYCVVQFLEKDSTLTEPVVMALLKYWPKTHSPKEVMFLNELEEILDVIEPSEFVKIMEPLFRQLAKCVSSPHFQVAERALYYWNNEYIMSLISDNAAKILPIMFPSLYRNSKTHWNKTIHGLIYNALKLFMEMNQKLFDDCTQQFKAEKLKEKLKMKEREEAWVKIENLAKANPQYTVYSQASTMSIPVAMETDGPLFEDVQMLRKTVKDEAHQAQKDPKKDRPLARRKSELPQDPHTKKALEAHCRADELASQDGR
inactive: [1] -0.054 | crizotinib -0.071 | [2] 0.023 | [3] -0.05 | duvelisib 0.009 | gandotinib -0.024 | tozasertib -0.019 | [4] 0.069 | doramapimod -0.043 | ispinesib 0.007
